Bioassay records: PubChem BioAssay, National Center for Advancing Translational Sciences (NCATS)
Hits are enriched below; roughly 3% of the tested compounds scored in any of these assays.
TRb SRC2 PPI = inhibitors of human thyroid hormone receptor beta-SRC2 interaction; P10828; TRbeta-SRC2 peptide binding, fluorescence polarization; receptor liganded with 1 µM T3; Potency, µM (doses to about 106 µM), for the others: top-dose activity change, negative = inhibition, actives largely listed as inhibitors; 280,000 tested, 0.065% active; AID 1469;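 also: plate controls were bound peptide for no effect and peptide without receptor for full effect; nearly all actives have a fitted effect of over 50% in size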
Target sequence (P10828 whole entry, looked up): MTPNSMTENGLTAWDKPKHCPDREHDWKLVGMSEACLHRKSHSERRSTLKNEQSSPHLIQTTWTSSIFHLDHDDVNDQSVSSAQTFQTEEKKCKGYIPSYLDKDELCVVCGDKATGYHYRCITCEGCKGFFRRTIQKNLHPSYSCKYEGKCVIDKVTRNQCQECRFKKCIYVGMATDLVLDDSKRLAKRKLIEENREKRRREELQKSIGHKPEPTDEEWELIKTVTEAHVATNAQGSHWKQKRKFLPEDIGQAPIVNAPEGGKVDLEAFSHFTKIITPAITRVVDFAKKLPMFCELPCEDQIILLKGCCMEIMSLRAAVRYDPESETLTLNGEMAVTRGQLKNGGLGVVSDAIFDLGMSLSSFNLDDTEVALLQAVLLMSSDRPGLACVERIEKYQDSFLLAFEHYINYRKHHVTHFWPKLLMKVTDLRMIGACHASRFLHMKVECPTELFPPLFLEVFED
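Read-out is fluorescence polarization (555 nm excitation, 632 nm emission) of a Texas Red SRC2 coactivator peptide; loss of signal reflects blocked binding to human TRb ligand-binding domain in the presence of 1 uM T3.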
TR SRC2 fluor cs = alters Texas Red total fluorescence, flagging assay interference. AID 1479. TRb/SRC2 Texas Red total fluorescence interference. 280,000 tested, 0.29% active. Potency, µM (highest dose often 106 µM), without a hit: at the highest dose fluorescence change, negative = quenching; active = well fitted curve in either direction with a large enough effect; inconclusive = small, poorly fitted or top-dose-only effect
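Human TRb ligand-binding domain at 0.6 uM with 20 nM Texas Red SRC2 peptide in Tris buffer containing 1 uM T3 and 5% DMSO, incubated with compound 5 h at ambient temperature. Total fluorescence (555/632 nm) calculated as parallel + 2 × perpendicular.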
Tau fibril ThT = inhibitors of human tau fibril formation, thioflavin T binding | P10636 | recombinant tau K18 P301L, heparin-induced fibrillization, ThT fluorescence | Potency, µM (series often up to 57.4 µM), for inactives: at the top dose activity, negative = inhibition, most hits filed as inhibitors | 270,000 tested, 2.1% active; also: nearly all actives have a fitted effect of over 55% in size
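Aggregation was driven by heparin (20 uM final) acting on recombinant tau […] bearing P301L in 100 mM sodium acetate pH 7; fibrils were detected with Thioflavin T.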
Tau fluor cs = counter-screen for tau fibril formation inhibitors; tau K18 P301L (four-repeat tau fragment) Alexa594 fluorescence, heparin fibrillization; Potency, µM (top dose mostly 57.7 µM), for the others: top-dose activity change, negative = decrease; 280,000 tested, 0.93% active; AID 1463; also: nearly all actives have a fitted effect of over 55% in size
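Human K18 P301L tau (15 uM unlabeled plus 0.24 uM Alexa 594-labeled, final) in 100 mM sodium acetate pH 7 was mixed with compound and 20 uM heparin and incubated 6 hr at 37 C.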
Tau FP inhib = blocks human tau fibril formation measured by polarization. P10636. K18 P301L tau heparin fibrillization, Alexa594 FP, 6 h. 280,000 tested, 0.39% active. Potency, µM (series often up to 57.7 µM), inactives show at the top dose activity, negative = inhibition, usual class: inhibitors; also: nearly all actives have a fitted effect of over 55% in size
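FP of Alexa 594-tau after heparin (20 uM) induction. Substrate: human K18 P301L, 15 uM unlabeled, 0.24 uM labeled. Buffer 100 mM sodium acetate pH 7. 6 hr, 37 C.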
Numbers without * were called inactive; [ ] = remark or other dose. Unless noted, calls follow the shape of the dose curve; as a rule, active = well fitted curve in the direction sought with a large enough effect; inconclusive = small, poorly fitted or top-dose-only effect, or another doubt; inactive = no such curve, though single readings can be large; an effect the other way counts as inactive or inconclusive. Unless noted, % is scaled to controls: 0 for no effect and ±100 for the full control effect; potency is read from the fitted curve at half-maximal effect.

Screening CN1CCc2c(sc3c2C(=O)NC(c2ccc(-c4cccc(Cl)c4)o2)N3)C1 (stereo unspecified) returned TRb SRC2 PPI 1%, TR SRC2 fluor cs 10%, Tau fibril ThT 2.2µM*, Tau fluor cs -14% and Tau FP inhib inconclusive.
O=C(CCc1ccc(O)cc1)c1c(O)cc(O)cc1O was read as TRb SRC2 PPI inconclusive, TR SRC2 fluor cs -1%, Tau fibril ThT inconclusive, Tau fluor cs inconclusive and Tau FP inhib 2%.
Screening CN1C(=O)/C(=C/c2cc(N=Nc3ccccc3)ccc2O)SC1=S returned TRb SRC2 PPI 1%, TR SRC2 fluor cs 9%, Tau fibril ThT 4.5µM*, Tau fluor cs 6.3µM*[quencher] and Tau FP inhib inconclusive.
Screening O=C1CCCC/C=C/CCCCCCCCCO1 returned TRb SRC2 PPI 6%[201 µM] and TR SRC2 fluor cs 0%[201 µM].
O=C(C[n+]1ccc(C(=O)N/N=C/c2ccc(Cl)cc2Cl)cc1)c1ccccc1 was read as TRb SRC2 PPI 6%, TR SRC2 fluor cs 1%, Tau fibril ThT 16µM*, Tau fluor cs inconclusive and Tau FP inhib 10%.
`CC(C)(C)c1ccc(OCC(=O)NCC2(N3CCOCC3)CCCCC2)cc1` gave TRb SRC2 PPI 1%, TR SRC2 fluor cs 2%, Tau fibril ThT -12%, Tau fluor cs -8% and Tau FP inhib 5%.
O=C1C=CC2=C3c4cc(O)c(O)cc4C[C@]3(O)COC2=C1 was read as TRb SRC2 PPI -7%, TR SRC2 fluor cs 9%, Tau fibril ThT 16µM*, Tau fluor cs inconclusive and Tau FP inhib inconclusive.
For CCOc1ccc(NC(=O)Cn2c(=O)n(Cc3nc(-c4ccccc4)no3)c(=O)c3ccccc32)cc1 the results were TRb SRC2 PPI -7%, TR SRC2 fluor cs -3%, Tau fibril ThT inconclusive, Tau fluor cs -1% and Tau FP inhib inconclusive.
CCC1Oc2ccc(C)cc2N(CC(=O)NCCc2ccccc2)C1=O (stereo unspecified) was read as TRb SRC2 PPI -6%, TR SRC2 fluor cs 0%, Tau fibril ThT 8%, Tau fluor cs 1% and Tau FP inhib -9%.
`O=C1C(Nc2ccc(O)cc2)=C/C(=N/S(=O)(=O)c2cccs2)c2ccccc21` gave TRb SRC2 PPI inconclusive, TR SRC2 fluor cs -2%, Tau fibril ThT 13µM*, Tau fluor cs 13µM*[quencher] and Tau FP inhib inconclusive.
NNc1nc2c(F)cccc2s1 was read as TRb SRC2 PPI 7%, TR SRC2 fluor cs -22%, Tau fibril ThT 16µM*, Tau fluor cs 18µM*[quencher] and Tau FP inhib inconclusive.
`O=C(COC(=O)c1ccc(N2CCOCC2)c([N+](=O)[O-])c1)Nc1ccc2c(c1)OCO2` gave TRb SRC2 PPI 2%, TR SRC2 fluor cs 7%, Tau fibril ThT inconclusive, Tau fluor cs -21% and Tau FP inhib 2%.
For CCc1ccc2oc(C(=O)Nc3cc(C)ccc3C)cc(=O)c2c1 the results were TRb SRC2 PPI 1%, TR SRC2 fluor cs -4%, Tau fibril ThT 6%, Tau fluor cs 4% and Tau FP inhib -6%.
Screening O=C1CCC[C@@H](C(C(=O)OCc2ccccc2)C(=O)OCc2ccccc2)C1 returned TRb SRC2 PPI 3%[11.2 µM], TR SRC2 fluor cs -3%[11.2 µM], Tau fibril ThT -1%[11.5 µM], Tau fluor cs -6%[11.6 µM] and Tau FP inhib 0%[11.6 µM].
Cc1ccc(/C=c2\s/c(=C(/C#N)C(=O)N3CCCC3)n(Cc3ccco3)c2=O)s1 was read as TRb SRC2 PPI 1%, TR SRC2 fluor cs -12%, Tau fibril ThT 16µM*, Tau fluor cs inconclusive and Tau FP inhib -12%.
Screening COc1ccc(-n2nc(C(=O)N3CCN(c4cccc(C)c4C)CC3)c3c4ccccc4n(C)c3c2=O)cc1 returned TRb SRC2 PPI 0%, TR SRC2 fluor cs 2%, Tau fibril ThT -1%, Tau fluor cs -10% and Tau FP inhib -10%.
`C=C(C)C(=O)OC1(C(F)(F)F)Oc2cc(C)ccc2NC1=O` (stereo unspecified) gave TRb SRC2 PPI -25%, TR SRC2 fluor cs -2%, Tau fibril ThT 16µM*, Tau fluor cs -21% and Tau FP inhib inconclusive.
